9 compounds from PubChem BioAssay (Tox21) can be followed below.

Experiment [1] can be described thus: qHTS assay to test for compound auto fluorescence at 535 nm (green) in HEK293 cells (AID 720680). Further: on the % scale 0 is the no-effect control and ±100 the full control effect. On the technique in general: In qHTS, concentration-response curves come from the screen itself.
Experiment [2] is described as follows: qHTS assay to test for compound auto fluorescence at 460 nm (blue) in HEK293 cell free culture (AID 720681). Further: on the % scale 0 is the no-effect control and ±100 the full control effect. In outline: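 Blue fluorescence (Ex 405/Em 460 nm, triamterene-equivalent) was read immediately after pin transfer of compound or DMSO into medium (DMEM, 10% FBS) without cells.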
The nature of experiment [3]: qHTS assay to test for compound auto fluorescence at 535 nm (green) in HEK293 cell free culture (AID 720682). Further: on the % scale 0 is the no-effect control and ±100 the full control effect. In outline:
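Intrinsic compound fluorescence is measured in culture medium containing 10% FBS, with excitation at 485 nm and detection at 535 nm, referenced to fluorescein.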

Experiment [4] is described as follows: qHTS assay to test for compound auto fluorescence at 590 nm (red) in HEK293 cell free culture (AID 720683). Further: on the % scale 0 is the no-effect control and ±100 the full control effect. In outline:
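Red-channel autofluorescence of compounds in culture medium (DMEM, 10% FBS), no cells, measured at 540/590 nm. Rose Bengal sodium is the reference fluorophore for equivalence.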

Experiment [5] is described as follows: qHTS assay to test for compound auto fluorescence at 590 nm (red) in HepG2 cell free culture (AID 720684). Further: on the % scale 0 is the no-effect control and ±100 the full control effect. In outline:
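Steps: dispense MEM/10% FBS medium, no cells; pin compound or DMSO vehicle; read red channel, Ex/Em 540/590 nm. Output given as Rose Bengal sodium equivalents.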

Experiment [6] in a line: qHTS assay to test for compound auto fluorescence at 460 nm (blue) in HepG2 cell free culture (AID 720685). Further: on the % scale 0 is the no-effect control and ±100 the full control effect. In outline: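 Compound (23 nL) or DMSO pinned into cell-free MEM with 10% FBS; blue fluorescence read at 405/460 nm excitation/emission, expressed as auto-fluorescence equivalency to triamterene.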
Experiment [7] in a line: qHTS assay to test for compound auto fluorescence at 535 nm (green) in HepG2 cell free culture (AID 720686). Further: on the % scale 0 is the no-effect control and ±100 the full control effect.
A short description of experiment [8]: qHTS assay to test for compound auto fluorescence at 460 nm (blue) in HepG2 cells (AID 720687). Further: on the % scale 0 is the no-effect control and ±100 the full control effect. In outline: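 Blue-channel autofluorescence (Ex/Em 405/460 nm, triamterene-equivalent) was measured after 1 hr compound exposure at 37 C, 5% CO2. Cells were HepG2, plated overnight at 37 C in MEM plus 10% FBS.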
Experiment [9] in a line: qHTS assay to identify small molecule antagonists of the glucocorticoid receptor (GR) signaling pathway - cell viability counter screen (AID 720693). Further: on the % scale 0 is the no-effect control and ±100 the full control effect; nearly all actives have a fitted effect of over 55% in size.
The nature of experiment [10]: qHTS assay for identifying genotoxic compounds that show differential cytotoxicity against isogenic chicken DT40 cell lines with known DNA damage response pathways - wild type cell line (AID 743012). Further: nearly all actives have a fitted effect of over 60% in size. Further: potency means the concentration at half of the fitted maximal effect. In outline:
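Parental DNA repair-proficient DT40 cells, 300 per well, were pre-incubated ~0.5 h at 37 C/5% CO2, pin-dosed with compounds in DMSO, then incubated 40 h. Viability was read as CellTiter-Glo luminescence after 30 min at room temperature.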

Experiment [11] can be described thus: qHTS assay for identifying genotoxic compounds that show differential cytotoxicity against isogenic chicken DT40 cell lines with known DNA damage response pathways - Rev3 mutant cell line (AID 743014). Further: on the % scale 0 is the no-effect control and ±100 the full control effect; nearly all actives have a fitted effect of over 55% in size.
Experiment [12] in a line: qHTS assay to identify small molecule antagonists of the androgen receptor (AR) signaling pathway - cell viability counter screen (AID 743033; further: on the % scale 0 is the no-effect control and ±100 the full control effect; nearly all actives have a fitted effect of over 45% in size).
Experiment [13] is described as follows: qHTS assay to identify small molecule antagonists of the androgen receptor (AR) signaling pathway using the MDA cell line - cell viability counter screen (AID 743041; further: on the % scale 0 is the no-effect control and ±100 the full control effect; nearly all actives have a fitted effect of over 45% in size). In outline:
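Cells were plated at 3,000 per well and left 5 h. Compounds in DMSO were then pinned in, followed by R1881. After 16 h at 37C, CellTiter-Fluor fluorescence gave viability.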

A short description of experiment [14]: qHTS assay for identifying genotoxic compounds that show differential cytotoxicity against isogenic chicken DT40 cell lines with known DNA damage response pathways - Rad54/Ku70 mutant cell line (AID 743015). Further: on the % scale 0 is the no-effect control and ±100 the full control effect; nearly all actives have a fitted effect of over 60% in size.
The target of experiment [15] is Androgen receptor (Homo sapiens) (UniProt P10275). In words: qHTS assay to identify small molecule antagonists of the androgen receptor (AR) signaling pathway (AID 743035; active means well fitted inhibition curve with a large enough effect in the signal ratio in the repeat runs, not every such curve was filed as active; the % refers to the signal ratio; further: potency means the concentration at half of the fitted maximal effect). In outline: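 HEK293 cells stably carrying a UAS-driven beta-lactamase reporter (AR-UAS-bla GripTite) were plated for 4 h at 37C, then given compound and the agonist R1881 and incubated 16 h. Reporter activity was read by LiveBLAzer B/G FRET fluorescence after 2 h at room temperature.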
Chain of Androgen receptor (Homo sapiens) (P10275 whole entry, looked up): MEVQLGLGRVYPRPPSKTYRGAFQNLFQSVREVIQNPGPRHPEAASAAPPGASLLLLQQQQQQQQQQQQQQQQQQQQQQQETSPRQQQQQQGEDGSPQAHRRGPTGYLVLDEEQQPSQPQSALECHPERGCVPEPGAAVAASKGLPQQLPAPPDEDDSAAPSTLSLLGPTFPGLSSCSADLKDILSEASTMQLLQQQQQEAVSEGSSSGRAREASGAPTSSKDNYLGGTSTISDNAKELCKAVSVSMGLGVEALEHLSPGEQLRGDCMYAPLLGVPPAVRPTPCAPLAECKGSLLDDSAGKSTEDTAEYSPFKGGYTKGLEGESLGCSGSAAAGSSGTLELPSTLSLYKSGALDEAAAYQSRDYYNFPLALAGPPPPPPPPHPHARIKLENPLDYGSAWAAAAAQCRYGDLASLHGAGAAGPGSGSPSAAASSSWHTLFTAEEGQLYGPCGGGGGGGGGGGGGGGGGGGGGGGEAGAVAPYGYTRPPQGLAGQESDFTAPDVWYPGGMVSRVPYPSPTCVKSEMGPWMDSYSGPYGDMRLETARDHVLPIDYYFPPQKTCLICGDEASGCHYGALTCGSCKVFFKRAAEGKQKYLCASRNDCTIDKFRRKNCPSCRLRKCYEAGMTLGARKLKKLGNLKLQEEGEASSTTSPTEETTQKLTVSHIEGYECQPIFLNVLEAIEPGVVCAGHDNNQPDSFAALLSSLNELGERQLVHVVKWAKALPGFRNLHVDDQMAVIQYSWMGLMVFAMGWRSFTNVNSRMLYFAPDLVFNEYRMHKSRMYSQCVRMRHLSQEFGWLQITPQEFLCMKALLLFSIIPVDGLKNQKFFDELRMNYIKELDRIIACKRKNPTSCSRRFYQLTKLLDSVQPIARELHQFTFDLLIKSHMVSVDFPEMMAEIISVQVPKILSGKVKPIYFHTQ

For experiment [16] the target is unchanged. In words: qHTS assay to identify small molecule agonists of the androgen receptor (AR) signaling pathway (AID 743036; active means well fitted activation curve with a large enough effect in the signal ratio in the repeat runs, with a control signal flat, not every such curve was filed as active; the % refers to the signal ratio; further: on the % scale 0 is the no-effect control and ±100 the full control effect). In outline: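 Agonist activity was scored by beta-lactamase reporter fluorescence in stably transfected HEK293 cells exposed to compounds for 16 h at 37C and 5% CO2. Substrate loading took 2 h at room temperature.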
For experiment [17] the target is unchanged. In words: qHTS assay to identify small molecule agonists of the androgen receptor (AR) signaling pathway using the MDA cell line (AID 743040; further: on the % scale 0 is the no-effect control and ±100 the full control effect; nearly all actives have a fitted effect of over 20% in size). In outline: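 Cells plated, 5 h at 37C/0% CO2; compound or DMSO pinned; 16 h at 37C; ONE-Glo added; luminescence measured after 30 min at room temperature. Reporter line: MDA-kb2 with MMTV-luciferase responsive to AR and GR.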

The target is the same in experiment [18]. In words: qHTS assay to identify small molecule antagonists of the androgen receptor (AR) signaling pathway using the MDA cell line (AID 743042; further: on the % scale 0 is the no-effect control and ±100 the full control effect; nearly all actives have a fitted effect of over 55% in size). In outline:
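Antagonist mode: compounds plus R1881 agonist added to MDA-kb2 AR-luc cells, incubated 16 h at 37C. Luciferase reporter luminescence quantified, with multiplexed CellTiter-Fluor readout for cell viability.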

Values without a mark were called inactive. Inconclusive results are not listed. Active and inactive are the calls of the source. Unless noted, the call rests on the fitted dose curve; in most records, active means well fitted curve in the direction sought with a large enough effect in the repeat runs; inconclusive means weak or mixed curves; inactive means no such curve, though single readings can be large; an effect the other way counts as inactive or inconclusive.

Turning to `NS(=O)(=O)c1ccccc1OC(F)(F)F`, the compound was classed as inactive in experiment [1], in experiment [2], in experiment [3], in [4], in experiment [5] and in experiment [6]. Besides, the result in experiment [7], in experiment [8], in experiment [12] and in experiment [13] was inactive. In addition, the Potency result in experiment [9], in [10] and in experiment [11] was “inactive” in each case.
As to `CC(=O)N(CC(O)CO)c1c(I)c(C(=O)NCC(O)CO)c(I)c(C(=O)NCC(O)CO)c1I` (stereo not drawn), the outcome in experiment [1], in experiment [2], in experiment [3], in experiment [4], in experiment [5] and in [6] was inactive. Also, the call in [7], in experiment [8], in experiment [12] and in experiment [13] was inactive. Moreover, the Potency entry in [9], in [10], in [11] and in [14] was “inactive” in each case.
Turning to `CCS(=O)(=O)CCn1c([N+](=O)[O-])cnc1C`, the fluorescence, % of fluorescein in [1] was 0.101% [at 18.6 µM]. Moreover, the fluorescence, % of fluorescent control was 0.0677% [at 18.6 µM] in [2], -0.106% [at 18.6 µM] in experiment [4], 0.0838% [at 18.6 µM] in experiment [6] and 0.0125% [at 18.6 µM] in experiment [8]. The activity change in [3] is 0.0328% [at 18.6 µM]. Besides, the fluorescence, % of Rose Bengal in [5] was 0.0121% [at 18.6 µM]. Besides, the fluorescence, % of fluorescein control in experiment [7] is -0.0978% [at 18.6 µM]. Moreover, the Potency entry in experiment [9], in [10], in experiment [11] and in experiment [14] was “inactive” each time. For the same compound, the call in experiment [12] and in [13] was inactive.
On to `O=C(Oc1ccccc1C(=O)O)c1ccccc1O`, for which the result in experiment [1], in [2], in experiment [3], in [4], in [5] and in [6] was inactive. The call in experiment [7], in [8], in [12] and in experiment [13] was inactive. The Potency result in experiment [9] and in experiment [14] was “inactive” in each case.
Take `COC(=O)CCC(=O)O`: the result in [1], in experiment [2], in experiment [3], in [4], in experiment [5] and in [6] was inactive. Besides, the compound was called inactive in experiment [7], in experiment [8], in experiment [12] and in experiment [13]. The Potency entry in [9], in experiment [10], in experiment [11] and in experiment [14] was “inactive” each time.
In the case of `CC(C)(CO)[C@@H](O)C(=O)NCCCO`, the compound was called inactive in experiment [1], in experiment [2], in experiment [3], in experiment [4], in [5] and in [6]. For the same compound, the call in experiment [7], in [8], in experiment [12] and in [13] was inactive. Further, the Potency result in experiment [9], in experiment [10], in experiment [11] and in experiment [14] was “inactive” throughout.
With `CC(=O)OC(C)(C)Cc1ccccc1`, the compound was classed as inactive in experiment [1], in [2], in experiment [3], in experiment [4], in [5] and in [6]. Further, the outcome in experiment [7], in experiment [8], in experiment [12] and in experiment [13] was inactive. Also, the Potency entry in experiment [9], in [10] and in experiment [11] was “inactive” in each case.
In the case of `O=C(CN1CCN(Cc2ccc3c(c2)OCO3)CC1)N1c2ccccc2Sc2ccccc21`, the result in [1], in experiment [2], in [3], in [4], in [5] and in [6] was inactive. The compound was classed as inactive in [7], in [8], in experiment [16], in experiment [17], in [13] and in experiment [18]. Also, in experiment [9], the Potency entry is “inactive”. In addition, the Potency in experiment [10] is 13.3 µM (active); in experiment [15] it was 26.8 µM (active).
For the compound `CCCCC(C)C(=O)O` (stereo not drawn), the compound was called inactive in experiment [1], in experiment [2], in experiment [3], in experiment [4], in [5] and in experiment [6]. Besides, the compound was called inactive in experiment [7], in experiment [8], in experiment [12] and in experiment [13]. For the same compound, the Potency entry in experiment [9], in [10], in [11] and in experiment [14] was “inactive” throughout.
